Pf Dd2 growth: qHTS Primary assay for Inhibitors of Plasmodium falciparum Dd2 growth in vitro | P. falciparum Dd2 growth, SYBR Green, 72 h | Potency, µM (series often up to 28.9 µM), inactives show top-dose activity, negative = inhibition, most hits filed as inhibitors | AID 1347417, 2020 | 4.3% of 120,000 active; active = well fitted inhibition curve with a large enough effect;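 note: plate controls were DMSO vehicle for no effect and reference drug for full effect; nearly all actives have a fitted effect of over 65% in size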
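Readout: SYBR Green fluorescence, 485 nm excitation, 535 nm emission, after ~16 h lysis at 37C. Before that, Dd2-infected red cells (2.5% hematocrit) grew 72 h with compound, 29 uM top final concentration.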
Starred values were filed as active, the others as inactive; i = inactive; [ ] = dose if it differs, or a comment. Only a selection was taken, and hits are over-represented in it overall. Potency is the fitted concentration of half-maximal effect.

SMILES	Pf Dd2 growth
CC(C)(C)N1CC(c2nc(-c3ccc4nc[nH]c4c3)no2)CC1=O (stereo not drawn)	-11%
Cn1nc(C(=O)N2CCOCCNC(=O)CC2)c2ccccc21	-1%
CC(C)CC(=O)N1[C@@H]2CC[C@H]1CC(NC(=O)c1ccncc1)C2 (stereo partly drawn)	0%
COCCCN1C(=O)CC[C@H]2CN(C(=O)c3cn(C)c(=O)[nH]c3=O)CC[C@H]21	0%
COc1ccccc1OCC(=O)c1ccc2c(c1)N(CCCC(=O)N1CCOCC1)C(=O)CO2	i
O=C(c1ccsc1)N1CCC(Oc2ccccc2)C1 (stereo not drawn)	-12%
COCC(=O)N[C@H]1C[C@@H](CO)N(Cc2ccc(C#N)cc2)C1	i
CC(C)NC(=O)N(C1CC1)C1CCOC2(CCN(C(=O)C3CCCC3)CC2)C1 (stereo not drawn)	-22%
COc1ccc(CNC2CN(C(=O)OC(C)(C)C)C2)cc1	-12%
CN(CC1CCOCC1)C(=O)Nc1cc(F)c(F)c(F)c1	-16%
O=C(NC1CC1)c1ccc2nnc(-c3cccc(OC(F)(F)F)c3)n2c1	-6%
COc1ccc(C(=O)NC2CCCN(c3cc(-c4ccc(F)cc4)[nH]n3)C2)cc1 (stereo not drawn)	-11%
Cc1nn(C)c(C)c1S(=O)(=O)N(CC(=O)NCCc1ccc(Cl)cc1)c1ccc(C(C)C)cc1	11µM*
CCC(C)(C)C1CCc2c(sc(NC(=O)C3c4ccccc4Oc4ccccc43)c2C(N)=O)C1 (stereo not drawn)	-19%
COc1ccc(-c2cc(N3CCCC(NC(=O)c4cc(C)ccc4C)C3)n[nH]2)cc1 (stereo not drawn)	-7%
CC(=O)Nc1ccc(CN2C[C@@H](F)[C@@H](OCc3nc4cc(C)c(C)cc4[nH]3)C2)cc1	11µM*
COc1ccc(CCc2nc3nccc(-c4ccc(OC)c(OC)c4)n3n2)cc1	13µM*
CC(=O)N1CCC(CC(=O)N[C@@H]2CN(C)C[C@H]2CN(C)C)CC1	-2%
CC(c1ccc2c(c1)OCCO2)N(C)C(=O)c1ccc2nccn2c1 (stereo not drawn)	9%
O=C(O)C[C@@H]1CCN(C(=O)C2CCCC2)C[C@@H]1CCN1CCC(n2c(=O)[nH]c3ccccc32)CC1	-16%
CC(=O)c1ccc(N2CCN(C(=O)c3ccc(Cn4c(=O)[nH]c5ccccc5c4=O)cc3)CC2)cc1	7.9µM*
CCc1ccccc1Nc1nn2c(=O)c3ccc(C(=O)NC(C)C)cc3nc2s1	-20%
COCCNC(=O)C(NC(=O)CC(C)C)C1CCN(C(=O)c2ccccc2C)CC1 (stereo not drawn)	5%
CN(C)c1nc2c(c(=O)[nH]1)CCN(Cc1ccc(Cl)cc1)CC2	-4%[5.79 µM]
CC(C)NC(=O)N1CCCCCC1CN1CCOCC1 (stereo not drawn)	i
SMILES	Pf Dd2 growth
COc1ccc(-c2cc(N3CCC(NC(=O)c4ccccc4C)C3)n[nH]2)cc1 (stereo not drawn)	i
CCCOC(=O)N1CCCC2(CCC(=O)N(Cc3ccccc3)C2)C1 (stereo not drawn)	0%
CC(=O)N1CCN(c2nc3c(s2)CC(C(=O)NC2CCCCC2)CC3)CC1 (stereo not drawn)	i
CN(Cc1cccc(C(F)(F)F)c1)C(=O)C(C)(C)C	-1%[44.1 µM]
O=C(Nc1ccc(-c2nnc3n2CCCC3)cc1)c1ccc(Cl)cc1	5µM*
COc1cccc(NC(=O)Cn2c(=O)n(Cc3ccc(F)cc3)c(=O)c3sc4ccccc4c32)c1	-25%
CC1=C[C@@H](CNCc2ccccc2)[C@H](C(C)C)C[C@H]1Cc1nc2c(C)cccc2[nH]1	3.5µM*
COc1ccccc1NC(=O)C1=C(C)Nc2nc3ccccc3n2C1c1cccc(OC)c1OC (stereo not drawn)	i
CC1CCN(c2ccc(CNC(=O)CC3CCOCC3)cc2)CC1	i
CC(C)c1cc(C(=O)N(C)CCc2noc(C3CC3)n2)nc2ncnn12	-13%
COc1ccc(CNc2oc(COc3cccc(C)c3)nc2C#N)cc1	0%
Cc1cc(N2C[C@H]3CN(C(=O)CN(C)C)C[C@@]3(C(=O)O)C2)nc(N)n1	1%
O=C(c1ccc(F)c(Cl)c1)N1CCC2(CC1)CC(O)CCO2 (stereo not drawn)	20%
CCOc1cc(C2c3c(oc4ccccc4c3=O)C(=O)N2c2ccccn2)ccc1O (stereo not drawn)	20%
Cc1c(C)n(C)c2ccc(C(=O)NCCCN3CCCCC3)cc12	i
Cc1ccc(-c2cc3c(=O)n(CCNC(=O)c4ccc(F)cc4)ccn3n2)c(C)c1	2.8µM*
C=CCCC(CN1CCCC1)Oc1cc(N2CCOCC2)ncn1 (stereo not drawn)	-4%
O=C(Nc1ccc(Cl)nc1)c1cnn2ncccc12	12%[44.1 µM]
CCCS(=O)(=O)N1CCC2(CC1)CC(N1CCN(C(C)=O)CC1)CCO2 (stereo not drawn)	14%
COCCN1Cc2ccc(Nc3ccc(OC)cc3)nc2C(C)(C(=O)NC(C)C)C1 (stereo not drawn)	13µM*
CCCc1noc(-c2ccn3c(CNC(=O)c4ccc(F)cc4Cl)nnc3c2)n1	3.5µM*
Cc1noc(C)c1-c1cnc(Nc2ccc(Cl)cn2)c2c1CCO2	-16%[44.1 µM]
COC[C@H]1CCCN1[C@@H]1[C@H](O)[C@H](CO)O[C@@H]1CN(Cc1ccc(F)cc1)Cc1ccc(F)cc1	4.5µM*
Cc1ccccc1NC(=O)c1ccc(F)c(S(=O)(=O)N2CCN(c3ccccc3F)CC2)c1	22%
COc1ccc(Cl)cc1C(=O)N1CCC2(CC1)CC(O)CCO2 (stereo not drawn)	-11%
CCC(=O)N1CCC2(CCC(=O)N(CC3CC3)CC2)CC1	-3%
